The source of these data is PMC5540273 (PLoS ONE, 2017).

Some test systems named below: PAK2; PAK3; PAK4; PAK6; PAK7; PDGFRA; PDGFRB; PDPK1; PFTAIRE2; PHKG1; PHKG2; PIK3C2B; PIK3C2G; PIK3CA; PIK3CB; PIK3CD.
Common to all, as to details: concentration: 1 μM, replicates: in singlicate; n = 1
The subject of another test is T1, PCTK1.
T1 construct: gene CDK16

The next test concerns T2, PCTK2.
T2 construct: gene CDK17

In the next test the test system is T3, PCTK3.
T3 construct: gene CDK18

Another test has as its system T4, PFTK1.
T4 construct: gene CDK14
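Also: KINOMEscan kinase panel screen.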

Turning to `FC(F)(F)c1ccc(-c2ncn(CCCN3CCOCC3)c2-c2ccncc2)cc1` [SB-217780], the “%Inh” value in the test on PAK2 is given as 34%; in the test with PAK3, 12%; with PAK4, 21%; with PAK6, 17%; with PAK7, 0%; in the test on PCTK1, 10%. The “%Inh” value is 0% in the test with PCTK2; 20% in the test on PCTK3; 34% in the test on PDGFRA; 32% in the test on PDGFRB; 0% in the test on PDPK1; 40% in the test on PFTAIRE2. The “%Inh” value with PFTK1 is given as 0%; in the test with PHKG1, 1%; with PHKG2, 4%; in the test with PIK3C2B, 0%; in the test with PIK3C2G it was 0%; in the test with PIK3CA, 0%. Moreover, the “%Inh” value with PIK3CB worked out at 4%; with PIK3CD, 0%.
For `COc1cccc(C2=C(N(C)c3ccccc3)C(=O)NC2=O)c1` [SB-334865], the “%Inh” value in the test on PAK2 worked out at 0%; in the test with PAK3, 1%; in the test with PAK4, 0%; in the test with PAK6, 0%; in the test with PAK7 it was 0%; with PCTK1, 0%. Moreover, the “%Inh” value amounted to 0% with PCTK2; 0% with PCTK3; 0% in the test on PDGFRA; 7% in the test on PDGFRB; 0% in the test on PDPK1; 0% in the test with PFTAIRE2. Also, the “%Inh” value stood at 20% with PFTK1; 0% in the test with PHKG1; 0% with PHKG2; 0% in the test on PIK3C2B; 0% with PIK3C2G; 0% in the test on PIK3CA. The “%Inh” value with PIK3CB and in the test with PIK3CD was 0% throughout.
As for `CCn1c(-c2nonc2N)nc2ccccc21` [SB-693162/GW549034], the “%Inh” value in the test on PAK2 was 27%; in the test on PAK3, 0%; in the test with PAK4, 0%; in the test with PAK6 it was 11%; in the test on PAK7, 11%; with PCTK1, 4%. Also, the “%Inh” value worked out at 0% in the test on PCTK2; 16% with PCTK3; 41% in the test with PDGFRA; 0% in the test on PDGFRB; 0% with PDPK1; 0% in the test on PFTAIRE2. The “%Inh” value in the test with PFTK1 is 17%; in the test with PHKG1 it was 21%; in the test on PHKG2, 16%; in the test on PIK3C2B it was 0%; with PIK3C2G it was 0%; in the test on PIK3CA, 0%. Moreover, the results for the “%Inh” value in the test with PIK3CB and in the test on PIK3CD were 62% and 0%, respectively.
`COc1cc(Nc2nccc(N3CCC(NC(=O)C(C)c4ccc(Cl)cc4)C3)n2)cc(OC)c1OC` (stereo not shown) [GSK1379757]: the “%Inh” value in the test with PAK2 amounted to 11%; in the test with PAK3, 22%; in the test on PAK4, 0%; with PAK6, 0%; in the test on PAK7 it was 0%; in the test on PCTK1, 0%. Besides, the “%Inh” value with PCTK2 came to 0%; with PCTK3, 0%; with PDGFRA, 0%; in the test with PDGFRB, 14%; with PDPK1, 0%; with PFTAIRE2 it was 11%. Besides, the “%Inh” value is reported as 6% in the test on PFTK1; 0% in the test with PHKG1; 0% with PHKG2; 10% in the test on PIK3C2B; 0% with PIK3C2G; 6% in the test on PIK3CA. Also, the “%Inh” value in the test on PIK3CB and in the test with PIK3CD was 0% in each case.
As to `CN1C(=O)C(Nc2cc(Cl)c(O)c(Cl)c2)=C(c2ccc(Cl)cc2)C1=O` [SB-404321], the “%Inh” value with PAK2 turned out to be 2%; in the test with PAK3 it was 0%; in the test on PAK4 it was 34%; in the test on PAK6, 0%; in the test on PAK7, 5%; in the test with PCTK1 it was 0%. Besides, the “%Inh” value amounted to 5% in the test on PCTK2; 0% in the test with PCTK3; 0% in the test on PDGFRA; 0% in the test on PDGFRB; 0% with PDPK1; 0% in the test on PFTAIRE2. In addition, the “%Inh” value in the test on PFTK1, with PHKG1, in the test with PHKG2, with PIK3C2B, with PIK3C2G and in the test with PIK3CA was 0% each time. Further, the “%Inh” value in the test on PIK3CB and in the test on PIK3CD was 0% in each case.
On to `CCC(=O)c1c(-c2ccccc2)c2cc(Cl)ccc2c(=O)n1Cc1cc(S(C)(=O)=O)n(CCC(C)(C)O)n1`, for which the “%Inh” value in the test on PAK2 is reported as 8%; in the test with PAK3, 21%; in the test with PAK4, 6%; with PAK6, 0%; in the test on PAK7 it was 2%; in the test on PCTK1, 29%. The “%Inh” value in the test on PCTK2 was 21%; with PCTK3, 13%; in the test with PDGFRA, 0%; in the test with PDGFRB, 0%; in the test with PDPK1 it was 0%; with PFTAIRE2 it was 0%. In addition, the “%Inh” value is given as 12% with PFTK1; 18% in the test with PHKG1; 0% in the test on PHKG2; 41% in the test with PIK3C2B; 52% in the test on PIK3C2G; 32% in the test with PIK3CA. In addition, the “%Inh” value was determined as 26% in the test with PIK3CB and 36% in the test on PIK3CD.
On to `CCCC(=O)Nc1n[nH]c2ncc(-c3cccc4ccccc34)cc12` [SB-642057], for which the “%Inh” value with PAK2 stood at 5%; in the test on PAK3, 0%; with PAK4 it was 0%; in the test with PAK6, 0%; in the test with PAK7, 0%; in the test on PCTK1, 27%. For the same compound, the “%Inh” value amounted to 35% in the test on PCTK2; 34% in the test on PCTK3; 0% with PDGFRA; 12% in the test with PDGFRB; 0% in the test on PDPK1; 23% with PFTAIRE2. Moreover, the “%Inh” value is on record as 39% in the test on PFTK1; 0% in the test on PHKG1; 2% in the test on PHKG2; 7% in the test on PIK3C2B; 0% with PIK3C2G; 13% in the test with PIK3CA. Moreover, the “%Inh” value with PIK3CB and in the test with PIK3CD was 0% throughout.
As to `Cc1cccc(-c2cc(-c3c[nH]nc3-c3ccccn3)ccn2)c1` [GW679395], the “%Inh” value came to 22% in the test with PAK2; 1% with PAK3; 0% in the test on PAK4; 0% in the test on PAK6; 0% in the test on PAK7; 5% in the test on PCTK1. In addition, the “%Inh” value came out at 0% with PCTK2; 1% with PCTK3; 0% in the test on PDGFRA; 61% in the test with PDGFRB; 0% with PDPK1; 1% with PFTAIRE2. The “%Inh” value with PFTK1 was 11%; in the test on PHKG1, 0%; in the test with PHKG2, 0%; with PIK3C2B, 1%; in the test with PIK3C2G, 0%; with PIK3CA, 0%. The “%Inh” value in the test with PIK3CB and with PIK3CD was 0% throughout.
As for `CCC(=O)c1c(-c2ccccc2)c2cc(Cl)ccc2c(=O)n1Cc1cc(C(=O)NC2CC2)n(C)n1`, the “%Inh” value in the test on PAK2 is listed as 16%; in the test with PAK3, 11%; in the test with PAK4, 0%; in the test on PAK6 it was 4%; in the test with PAK7, 0%; in the test with PCTK1, 1%. For the same compound, the “%Inh” value amounted to 6% in the test on PCTK2; 0% with PCTK3; 15% in the test on PDGFRA; 77% in the test with PDGFRB; 0% with PDPK1; 0% in the test with PFTAIRE2. For the same compound, the “%Inh” value is 0% in the test with PFTK1; 0% in the test on PHKG1; 0% in the test with PHKG2; 0% with PIK3C2B; 37% in the test with PIK3C2G; 0% in the test on PIK3CA. For the same compound, the “%Inh” value in the test on PIK3CB is given as 21%; in the test on PIK3CD, 14%.
On to `Nc1ncnc2c1ncn2-c1cccc(F)c1` [SKF-97560], for which the “%Inh” value with PAK2 amounted to 0%; with PAK3 it was 0%; in the test on PAK4 it was 5%; in the test on PAK6, 12%; in the test on PAK7 it was 3%; with PCTK1 it was 27%. Further, the “%Inh” value with PCTK2 is recorded as 1%; in the test on PCTK3, 10%; in the test with PDGFRA, 43%; in the test on PDGFRB, 58%; in the test on PDPK1 it was 7%; with PFTAIRE2 it was 0%. Further, the “%Inh” value was 20% with PFTK1; 5% in the test on PHKG1; 0% with PHKG2; 0% with PIK3C2B; 35% with PIK3C2G; 0% with PIK3CA. Besides, the “%Inh” value with PIK3CB and in the test on PIK3CD was 0% in each case.
Turning to `CCc1nc(-c2cccc(C)c2)c(-c2ccncc2)s1`, the “%Inh” value in the test with PAK2 is on record as 16%; with PAK3, 0%; with PAK4, 15%; in the test on PAK6 it was 3%; with PAK7, 0%; in the test with PCTK1 it was 0%. For the same compound, the “%Inh” value with PCTK2 is 1%; in the test on PCTK3 it was 2%; with PDGFRA, 0%; in the test on PDGFRB it was 70%; with PDPK1 it was 1%; in the test on PFTAIRE2, 0%. The “%Inh” value with PFTK1 was found to be 14%; in the test with PHKG1 it was 0%; with PHKG2, 9%; with PIK3C2B, 0%; in the test on PIK3C2G, 3%; in the test on PIK3CA it was 0%. Moreover, the figures for the “%Inh” value in the test with PIK3CB and with PIK3CD were 4% and 0%, respectively.
